# Only a selection was taken, and hits are over-represented in it overall.
# IDE exosite FP – displaces the probe from the exo-site of human IDE | z-score at 20 µM | P14735 | AID 1259349 | 17,000 tested, 6.3% active | purified IDE, FL-6b probe fluorescence polarization; active compounds read low;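 active means z-score of -3 or lower, meaning strong loss of probe binding signal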;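 further: His-tagged human IDE residues 42-1019 made in E. coli with 30 nM FL-6b probe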
# Target sequence (P14735 42-1019 limits assumed): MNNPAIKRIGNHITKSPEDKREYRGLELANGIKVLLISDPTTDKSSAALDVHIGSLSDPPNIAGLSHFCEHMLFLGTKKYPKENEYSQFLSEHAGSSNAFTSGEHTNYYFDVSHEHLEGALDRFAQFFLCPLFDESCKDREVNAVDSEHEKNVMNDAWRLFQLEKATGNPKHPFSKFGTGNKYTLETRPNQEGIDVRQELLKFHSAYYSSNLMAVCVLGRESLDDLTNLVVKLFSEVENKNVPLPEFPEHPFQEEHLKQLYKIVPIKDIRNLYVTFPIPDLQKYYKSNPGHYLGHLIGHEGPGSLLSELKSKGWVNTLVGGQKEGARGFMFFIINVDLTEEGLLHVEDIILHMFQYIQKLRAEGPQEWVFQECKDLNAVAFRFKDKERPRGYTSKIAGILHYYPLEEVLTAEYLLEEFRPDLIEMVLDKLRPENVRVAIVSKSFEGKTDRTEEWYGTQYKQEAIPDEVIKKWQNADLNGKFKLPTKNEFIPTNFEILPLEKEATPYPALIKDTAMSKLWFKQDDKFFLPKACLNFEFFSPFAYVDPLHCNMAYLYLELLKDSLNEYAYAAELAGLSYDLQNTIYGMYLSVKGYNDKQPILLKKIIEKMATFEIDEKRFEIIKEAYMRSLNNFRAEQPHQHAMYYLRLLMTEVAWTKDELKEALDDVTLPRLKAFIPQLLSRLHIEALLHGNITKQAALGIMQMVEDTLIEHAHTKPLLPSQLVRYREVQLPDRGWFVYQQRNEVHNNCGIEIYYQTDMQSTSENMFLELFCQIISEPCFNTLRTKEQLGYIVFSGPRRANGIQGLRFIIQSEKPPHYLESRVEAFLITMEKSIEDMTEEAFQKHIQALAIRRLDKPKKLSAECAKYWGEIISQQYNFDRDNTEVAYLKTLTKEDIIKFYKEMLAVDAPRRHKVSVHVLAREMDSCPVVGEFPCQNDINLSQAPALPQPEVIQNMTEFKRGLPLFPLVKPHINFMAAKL
# * hit, by the source's call; ! = repeats disagree.
SMILES,IDE exosite FP
CCCC#Cc1ccc([C@@H]2[C@H]3CN(CC4CC4)CCCCN3[C@H]2CO)cc1,2.7
O=C(CN1CCOCC1)N1CC(=O)N2[C@@H](CO)[C@H](c3ccc(-c4cccc(F)c4)cc3)[C@@H]2C1,-0.23
OC[C@H]1[C@@H](c2ccc(C#Cc3ccccc3)cc2)[C@@H]2CN(Cc3cncnc3)CCCCN12,-16*
C/C=C/c1ccc(C2[C@@H]3CN(C(=O)Cc4ccccc4)C[C@H]2N3)cc1 (stereo partly specified),2.2
COc1ccccc1-c1ccc(C2[C@H]3CNC[C@@H]2N3S(=O)(=O)c2ccccc2C)cc1 (stereo partly specified),4.7
O=S(=O)(c1ccccc1F)N1CCCCN2[C@@H](CO)[C@@H](c3ccc(-c4cccnc4)cc3)[C@@H]2C1,-13*
CN(C)CC(=O)N1CC(=O)N2[C@@H](CO)[C@H](c3ccc(/C=C/c4ccccc4)cc3)[C@@H]2C1,-4.2*
CO[C@H]1CN(C)C(=O)c2ccc(NC(=O)Nc3ccccc3Cl)cc2OC[C@H](C)NC[C@H]1C,0.24
O=C(c1ccc2c(c1)OCO2)N1CC(=O)N2[C@H](C1)[C@H](c1ccc(C#Cc3ccccc3)cc1)[C@@H]2CO,-3.5*
O=C(NC[C@@H]1[C@@H](c2ccccc2)[C@H](CO)N1Cc1cccnc1)c1ccccn1,0.75
CCS(=O)(=O)N1CCCCN2[C@H](CO)[C@@H](c3ccc(-c4ccc(C(=O)N(C)C)cc4)cc3)[C@@H]2C1,-0.38
COc1ccccc1-c1ccccc1[C@@H]1[C@@H](CO)N(C(=O)C2CCC2)[C@H]1C#N,2.7
COCC(=O)N1CCCCN2[C@@H](CO)[C@@H](c3ccc(-c4cccc(C)c4)cc3)[C@@H]2C1,-6.7*
CC(=O)N1CCCCN2[C@H](CO)[C@@H](c3ccc(-c4ccccc4)cc3)[C@H]2C1,-0.77
CCCNC(=O)N1[C@H](CO)[C@H](c2ccccc2)[C@H]1CNC(=O)C1CCC1,0.28
O=C(Nc1ccc(F)cc1)N1CC(=O)N2[C@H](CO)[C@H](c3ccc(-c4ccc(F)cc4)cc3)[C@H]2C1,0.002
O=C(c1cnccn1)N1CC(=O)N2[C@H](CO)[C@@H](c3ccc(C#CCc4ccccc4)cc3)[C@H]2C1,-2.4
Cc1ccccc1-c1ccc([C@@H]2[C@@H](CO)N3C(=O)CN(S(C)(=O)=O)C[C@H]23)cc1,-1.5
O=S(=O)(c1cccc(F)c1)N1[C@@H]2CNC[C@H]1C2c1ccc(-c2ccccc2F)cc1 (stereo partly specified),-1.1
O=C(C1CCCCC1)N1CC(=O)N2[C@@H](CO)[C@H](c3ccc(-c4cccnc4)cc3)[C@@H]2C1,1.4
COc1cccc(-c2ccc([C@H]3[C@@H](CO)N4C(=O)CN(C(=O)c5cccnc5)C[C@H]34)cc2)c1,-4.9*
Cn1cnc(S(=O)(=O)N2CCCCN3[C@H](CO)[C@@H](c4ccc(-c5ccccc5)cc4)[C@H]3C2)c1,1.3
O=C(c1ccccc1F)N1CC(=O)N2[C@H](CO)[C@H](c3ccc(C#Cc4ccccc4)cc3)[C@H]2C1,-2.4
CCCC#Cc1ccc([C@H]2[C@@H](CO)N3C(=O)CN(C(=O)Nc4ccc(F)cc4)C[C@H]23)cc1,4
Cc1cccc(-c2ccc([C@H]3[C@H](CO)N4C(=O)CN(C(=O)Cc5ccccn5)C[C@@H]34)cc2)c1,-6.9*
SMILES,IDE exosite FP
CS(=O)(=O)N1CCCCN2[C@H](CO)[C@@H](c3ccc(Br)cc3)[C@H]2C1,2.4
CCC(=O)NC[C@@H]1[C@@H](c2ccc(C3=CCCC3)cc2)[C@@H](CO)N1CC1CC1,1.3
O=C(CC(F)(F)F)N1C[C@H]2[C@@H](c3ccccc31)[C@@H](CO)N2C(=O)c1ccncc1,3
O=C(Cc1ccncc1)N1C[C@@H]2N[C@H](C1)C2c1ccc(/C=C/c2ccccc2)cc1 (stereo partly specified),-4.6*!
CCC(=O)N1[C@@H]2CN(S(=O)(=O)c3ccc(F)cc3)c3ccccc3[C@@H]2[C@@H]1CO,3.4
Cc1noc(C)c1NC(=O)Nc1ccc2c(c1)C(=O)N(C)[C@@H]1CC[C@H](CC(=O)N[C@H]3CCN(Cc4ccccc4)C3)O[C@@H]1CO2,-0.21
CO[C@H]1CN(C)C(=O)c2cc(NC(=O)c3cnccn3)ccc2OC[C@@H](C)NC[C@@H]1C,2
Fc1cccc(-c2ccc(C3[C@@H]4CN(Cc5cccnc5)C[C@H]3N4)cc2)c1 (stereo partly specified),1.4
O=C(c1cccnc1)N1CC(=O)N2[C@@H](CO)[C@@H](c3ccc(C#CCC4CCCC4)cc3)[C@@H]2C1,1.7
CCCNC(=O)N1CC2(CN(Cc3cccc(F)c3)C2)c2c([nH]c3cc(OC)ccc23)[C@@H]1CO,0.28
Cc1cccc(-c2ccc([C@H]3[C@H]4CN(CCC(F)(F)F)CCCCN4[C@H]3CO)cc2)c1,0.64
O=C(c1cnccn1)N1CC(=O)N2[C@@H](CO)[C@H](c3ccc(-c4ccccc4)cc3)[C@@H]2C1,-3.8*
COc1ccc2c3c(n(C)c2c1)[C@H](CO)N(Cc1cccnc1)CC31CCN(C(=O)NC(C)C)CC1,-3*
O=C(C1CCC1)N1C[C@@H]2N[C@H](C1)C2c1ccc(-c2cccc(F)c2)cc1 (stereo partly specified),1
O=C(C[C@H]1C[C@H]2c3cc(NS(=O)(=O)c4ccc(F)cc4)ccc3O[C@H]2[C@@H](CO)O1)NCCN1CCCCC1,-0.42
CCC(=O)Nc1ccc2c(c1)OC[C@H](C)N(Cc1ccccc1)C[C@H](C)[C@H](OC)CN(C)C2=O,1.3
COc1ccc(C#Cc2ccc([C@H]3[C@H](CO)N4CCCCN(C(=O)c5ccncc5)C[C@@H]34)cc2)cc1,2.1
CC(C)NC(=O)N1CCCCN2[C@H](C1)[C@H](c1ccc(C#CC3CC3)cc1)[C@@H]2CO,-2.3
CS(=O)(=O)N1CC(=O)N2[C@H](C1)[C@H](c1ccc(C#Cc3cccc(F)c3)cc1)[C@@H]2CO,-8.4*
Cc1ccc(-c2ccc([C@@H]3[C@@H](CO)N4C(=O)CN(C(=O)Cc5ccccn5)C[C@@H]34)cc2)cc1,-2.6
COCC(=O)N1CC(=O)N2[C@H](CO)[C@H](c3ccc(Br)cc3)[C@H]2C1,1.4
OC[C@@H]1[C@@H](c2ccc(-c3ccccc3)cc2)[C@@H]2CN(Cc3ccccn3)CCCCN12,-2.9
CCCC#Cc1ccc([C@@H]2[C@@H](CO)N3C(=O)CN(C(=O)CN4CCOCC4)C[C@H]23)cc1,1.8
CS(=O)(=O)N1[C@H](CO)[C@H](c2ccc(-c3ccccc3F)cc2)[C@@H]1C#N,-1.3
O=C1CN(S(=O)(=O)c2cccc(F)c2)C[C@@H]2[C@H](c3ccc(-c4ccccc4)cc3)[C@@H](CO)N12,1.1
Cn1cnc(S(=O)(=O)N2CCCCN3[C@H](CO)[C@H](c4ccc(-c5cccc(F)c5)cc4)[C@@H]3C2)c1,2.5
OC[C@H]1[C@H](c2ccc(-c3ccccc3)cc2)[C@@H]2CN(Cc3cncnc3)CCCCN12,0.39
CO[C@@H](C(=O)N(C)C[C@@H]1OCc2ccccc2-c2ccccc2C(=O)N([C@H](C)CO)C[C@@H]1C)c1ccccc1,1.6
CC(C)NC(=O)N1CCCCN2[C@@H](CO)[C@H](c3ccc(C#C[C@@H](C)O)cc3)[C@@H]2C1,1.4
C/C=C/c1ccccc1[C@H]1[C@@H](C#N)N(S(=O)(=O)c2cccc(F)c2)[C@H]1CO,0.56
